Screens (PubChem)
The list is not random: actives were taken first. Their share in the collection is about 7.4%.
FLuc counter – firefly luciferase modulation, counter-screen for miR-21 project | P08659 | purified FLuc, Km substrates, luminescence inhibition | Potency, µM (highest dose often 57.5 µM), without a hit: at the top dose activity change, negative = inhibition, hits mostly inhibitors | 360,000 tested, 6.9% active | AID 588342;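 further: plate controls were vehicle for no effect and reference inhibitor for full effect; nearly all actives have a fitted effect of over 55% in size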
Target sequence (P08659 whole entry, looked up): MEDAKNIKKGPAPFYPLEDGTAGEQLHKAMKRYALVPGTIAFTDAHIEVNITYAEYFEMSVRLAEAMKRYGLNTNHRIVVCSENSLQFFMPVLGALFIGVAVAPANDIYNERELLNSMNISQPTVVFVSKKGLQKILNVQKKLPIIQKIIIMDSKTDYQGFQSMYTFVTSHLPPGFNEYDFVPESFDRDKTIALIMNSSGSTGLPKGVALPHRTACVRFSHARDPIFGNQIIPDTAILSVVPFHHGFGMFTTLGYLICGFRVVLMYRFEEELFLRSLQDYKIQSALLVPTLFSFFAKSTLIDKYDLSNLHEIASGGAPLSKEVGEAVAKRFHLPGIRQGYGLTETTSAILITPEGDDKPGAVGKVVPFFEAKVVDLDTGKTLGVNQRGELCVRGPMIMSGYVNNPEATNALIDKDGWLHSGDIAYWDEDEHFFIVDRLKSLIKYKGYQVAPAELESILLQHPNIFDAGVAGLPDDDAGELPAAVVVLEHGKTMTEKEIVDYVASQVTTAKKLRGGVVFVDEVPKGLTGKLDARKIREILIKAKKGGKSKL
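Purified P. pyralis luciferase, 10 nM final, with Km-level 10 uM D-luciferin and 10 uM ATP in 50 mM Tris acetate pH 7.5, 10 mM Mg acetate, 0.01% Tween-20, 0.05% BSA; 6-point qHTS titration about 60 µM downward; luminescence read.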
Rab9 promoter act – activators of Rab9 promoter. Huh7 Rab9 promoter-luciferase reporter, luminescence, 24 h. Potency, µM (titrated, usually from 9.22 µM), for inactives: at the top dose activation, negative = inhibition, actives largely listed as activators. 320,000 tested, 2.8% active; further: % of control where 0% means no effect; nearly all actives have a fitted effect of over 60% in size
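Huh7 cells stably carrying a Rab9 promoter-luciferase reporter, 1500 cells per well in OP-MEM I with 10% FBS, treated with compound 24 hours at 37C. Luciferase activity read by luminescence after 10 minutes with Amplite reagent.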
SMN2 splice enh – increases expression of the SMN2 splice variant; 210,000 tested, 2.8% active; HEK293 SMN2-luciferase splicing reporter, luminescence, 30-36 h; Potency, µM (series often up to 46.1 µM), for inactives: at the highest dose activity change, positive = activation, actives largely listed as activators; further: % of control where 0% means no effect; nearly all actives have a fitted effect of over 55% in size
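HEK293 cells carry an SMN2 […]–luciferase reporter in which exon 7 inclusion puts luciferase in frame. Cells were plated 10-12 h before compound addition, then incubated 30-36 h at 37C. ONE-Glo luminescence was read; sodium butyrate at 4.5 mM final served as control.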
ELG1 genotoxic – induces genotoxicity in HEK293T cells with luciferase-tagged ELG1 | HEK293T ELG1-luciferase reporter, luminescence, 16 h | Potency, µM (highest dose often 46 µM), without a hit: at the top dose activity change, positive = activation, most hits filed as activators | 330,000 tested, 1.3% active; further: % of control where 0% means no effect; nearly all actives have a fitted effect of over 60% in size
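16 hr compound incubation (37 °C, 5% CO2) of HEK293T cells carrying luciferase-tagged ELG1; luciferase then measured by ONE-Glo luminescence after 30 min at RT.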
Luc counter – counter-screen: inhibitors of Kinase-Glo firefly luciferase. Q27757. Kinase-Glo luciferase, ATP luminescence, 8 min. Potency, µM (doses to about 38.3 µM), for the others: top-dose activity change, negative = inhibition, usual class: inhibitors. 200,000 tested, 0.28% active; further: on the % scale 0 is the no-effect control and ±100 the full control effect; nearly all actives have a fitted effect of over 60% in size
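Compound is pinned into ATP-containing buffer (10 uM ATP, imidazole pH 7.2, 7 mM MgCl2). Kinase-Glo luciferase reagent is then added. Light output is recorded following an 8-min room-temperature incubation.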
NPC1 prom act – activators of NPC1 promoter | Potency, µM (highest dose often 9.22 µM), for the others: at the top dose activation, actives largely listed as activators | Huh7 NPC1 promoter luciferase reporter, 24 h | 320,000 tested, 2.4% active | AID 485313; further: % of control where 0% means no effect; nearly all actives have a fitted effect of over 60% in size
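Cells: Huh7 expressing luciferase under the NPC1 promoter, 1500/well. Seeded 2 h, compound added, incubated 24 h at 37 °C. Luciferase reagent, 10 min ambient, then luminescence.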
* marks the source's active call; other numbers are inactive results; ? = inconclusive; nt = not tested or not shown; [ ] = dose if it differs, or a comment. The call rests on the fitted dose curve; in most records, active means well fitted curve in the direction sought with a large enough effect; inconclusive means small, poorly fitted or top-dose-only effect, or another doubt; inactive means no such curve, though single readings can be large; an effect the other way counts as inactive or inconclusive. Potency means the concentration at half of the fitted maximal effect.

SMILES | FLuc counter | Rab9 promoter act | SMN2 splice enh | ELG1 genotoxic | Luc counter | NPC1 prom act
CCOc1ccc2nc(-c3ccccc3)[nH]c2c1 | 1.1µM* | ? | 14µM* | ? | ? | 0.79µM*
FC(F)(F)c1cccc(-c2ccc(-c3csnn3)o2)c1 | 17µM* | ? | -15% | 14% | 11% | 10%
O=C(c1ccc(Cl)cc1)N1CCn2c1nc1ccccc12 | ? | ? | ? | 9% | 1% | 19%
CCOC(=O)Nc1ccc(C(=O)Oc2ccccc2)c(O)c1 | 15µM* | ? | 8% | 16% | -9% | 19%
Cc1cc(N/N=C/c2ccccc2)nc(N)n1 | 17µM* | 27% | nt | ? | nt | 27%
COCc1c(C(=O)Nc2nc(C)cs2)oc2ccccc12 | ? | 1% | 15% | -1% | -2% | -1%
O=S(=O)(NCCc1ccccc1)c1ccc(Cl)nc1 | 1% | 0% | 12% | 2% | 0% | -3%
Cc1cccc(C)c1-n1c(C)nn(CC#N)c1=O | 1% | -5% | 4% | -1% | 5% | 0%
O=C(NCCSCc1c(F)cccc1Cl)c1ccc(CN2CCOCC2)cc1 | -10% | 2.5µM* | -17% | -1% | -3% | 12%
O=C(Nc1ccncc1)Nc1cccc(Cl)c1Cl | ? | -2% | nt | -2% | nt | 1%
COc1ccc2c(c1)-c1nc(NC(=O)c3ccco3)sc1CC2 | 19µM* | 19% | nt | 13% | 0% | 14%
COc1cc2cc(C(=O)Nc3ccc4c(c3)OCCO4)[nH]c2cc1OC | 12µM* | 15% | nt | ? | nt | 29%
COc1ccc(/C=N/Nc2nc(-c3cccnc3)nc3ccccc23)c(OC)c1 | 2.4µM* | 1% | nt | -10% | nt | 1%
COc1cc(/C=N/NC(=O)CNC(=O)c2ccc3c(c2)OCCO3)ccc1O | -3% | 5% | -7% | -4% | -5% | 2%
O=C(COC(=O)c1ccc(Cl)nc1)Nc1ccc(N2CCCCC2)cc1 | nt | nt | nt | 16% | nt | nt
Cc1ccc2c(c1)COc1c3ccc(C(=O)N[C@@H](CO)C(C)C)cc3nn1-2 | 6.7µM* | 3.5µM* | nt | ? | nt | 1.8µM*
COc1ccccc1C(=O)NCC(c1cccnc1)N1CCc2ccccc2C1 (stereo not drawn) | 2.7µM* | nt | nt | nt | nt | nt
O=C(NCC1CCCN(Cc2cccc(F)c2)C1)c1cccc2ccccc12 (stereo not drawn) | 0% | 1% | nt | -7% | nt | -1%
Cc1ccccc1N1CCN(C2=NC(=O)/C(=C\c3cccs3)S2)CC1 | 9.5µM* | 11% | ? | 1% | -2% | -1%
COc1ccc(-c2nnc(NC(=O)c3cccs3)s2)c(OC)c1 | ? | 0% | nt | ? | nt | 4%
COc1ccc(-c2cc(C(=O)N/N=C/c3ccc(O)cc3)[nH]n2)cc1 | nt | nt | nt | nt | -4% | nt
O=C(NCC1CCCO1)c1ccc2c3n(nc2c1)-c1ccccc1CO3 (stereo not drawn) | 4.8µM* | 1.1µM* | nt | ? | nt | 1µM*
COc1cc(/C=C2\C(=O)NN(c3ccccc3)C2=O)ccc1OCC(N)=O | 11µM* | 1% | 6% | 0% | -2% | -10%
CC1CCC(NC(=O)C(=O)Nc2ccc3c(c2)OCO3)CC1 (stereo not drawn) | 7.6µM* | 0.71µM* | nt | 4.1µM* | nt | 2µM*
Cc1cccc(CNC(=O)CCc2nnc(C3CCCCC3)o2)c1 | 3% | 11% | nt | 3% | nt | -2%
O=C(Nc1ccc(F)cc1F)c1ccc(-c2ccccc2)s1 | -20% | nt | 22% | nt | nt | nt
Cc1ccc(Cl)cc1-n1ncc2c(Nc3ccc4c(c3)OCCO4)ncnc21 | 11µM* | nt | nt | nt | nt | nt
CC1CCCN(S(=O)(=O)c2ccccc2[N+](=O)[O-])C1 (stereo not drawn) | 0% | -2% | -4% | -5% | -2% | 2%
